According to PubChem BioAssay (Tox21):
Records with an inconclusive call do not appear. A number with no mark means an inactive call. The source made the active and inactive calls. The call rests on the fitted dose curve; in most records, active means well fitted cell-killing curve with a large enough effect in the repeat runs; inconclusive means weak or mixed curves, or effect the other way; inactive means flat fitted curve, though single readings scatter.

experiment: Human pregnane X receptor (PXR) small molecule agonists, qHTS cell viability counter screen (AID 1346977); details: PXR-Luc HepG2 viability, CellTiter-Fluor, 24 h; series mostly up to 92.4 µM; activity change, negative = cytotoxicity: at the top concentration; further: nearly all actives have a fitted effect of over 50% in size
From the text: U.S. Tox21 Program National Center for Advancing Translational Sciences [NCATS] NIH Chemical Genomics Center [NCGC] U.S. Environmental Protection Agency [EPA] National Institutes of Environmental Health Sciences [NIEHS] National Toxicology Program [NTP] U.S. Food and Drug Administration [FDA] Tox21 Assay Overview: The human pregnane X receptor (hPXR) regulates the expression of several drug metabolizing enzymes and induction of these proteins is a major mechanism for developing drug resistance in cancer. One such key enzyme catalyzing the drug metabolism is cytochrome P450 3A4 (CYP3A4). Changes in CYP3A4 expression affect drug metabolism, thereby reducing the therapeutic efficacy and altering toxicological response to a drug and which finally causes adverse drug interaction. To screen Tox21 libraries for compounds that activate hPXR-mediated CYP3A4 gene expression, PXR-Luc HepG2 cells were used. Also cytotoxicity of the compounds was tested in parallel by measuring the cell viability using CellTiter-Fluor assay system in the same wells.
Tox21 Assay Protocol Summary: PXR-Luc HepG2 cells were dispensed at 2,000 per well in 5uL of assay medium containing 5% charcoal-stripped FBS into white solid bottom 1536-well plates (Corning Life Sciences, Corning, NY) using a Multidrop Combi (Thermo Scientific, Waltham, MA) dispenser. The assay plates were incubated at 37 C and 5% CO2 for 5hr, and then 23nL of compounds dissolved in DMSO and positive control were transferred using a Pintool station (Wako, San Diego, CA). The assay plates were incubated at 37C and 5% CO2 for 24hr. For cytotoxicity read, after 23hr incubation at 37C, 1uL CellTiter-Fluor reagent (Promega Corporation, Madison, WI) was added to each well of the assay plates using Flying Reagent Dispenser (FRD, Aurora Discovery, San Diego, CA). After 1hr incubation at 37C and 5% CO2, the fluorescence signal was quantified using a ViewLux plate reader (PerkinElmer, Shelton, CT).
On the % scale 0 is the no-effect control and ±100 the full control effect; potency means the concentration at half of the fitted maximal effect.

Compound | Potency | activity change, negative = cytotoxicity
O=S(=O)(c1cccc2cnccc12)N1CCCNCC1 | 26.6 µM (active) | 
C=C(C)C(=O)OCCC(C)OC(=O)C(=C)C (stereo not given) |  | 8.62%
NC(=O)CCCCC1CCSS1 (stereo not given) |  | 2.25% [at 42.5 µM]
CC/C=C\CCCCO |  | 3.78%
O=C(CCOCCOCCOCCOCCC(=O)Nc1c(I)cc(I)c(C(=O)O)c1I)Nc1c(I)cc(I)c(C(=O)O)c1I |  | 8.14% [at 42.5 µM]
CC(C)COC(=O)c1ccccc1O |  | 0.331%
CCCCCCCCN(C)CCCCCCCC |  | 11.3%
COCCOC(=O)CC#N |  | 1.44%
C1CCCCCCCCCCC1 |  | 4.48% [at 19 µM]
NCC[C@H](O)C(=O)N[C@@H]1C[C@H](N)[C@@H](O[C@H]2O[C@H](CN)[C@@H](O)[C@H](O)[C@H]2O)[C@H](O)[C@H]1O[C@H]1O[C@H](CO)[C@@H](O)[C@H](N)[C@H]1O |  | -0.464% [at 0.349 µM]
N#CCN(CC#N)CCN(CC#N)CC#N |  | 9.02%
CCCOc1ccccc1-c1nc2n[nH]nc2c(=O)[nH]1 |  | 6.02% [at 42.5 µM]
CSc1ccc(C=O)cc1 |  | -0.675%
CCN(CC)S(=O)(=O)c1ccc(C(=O)O)cc1 |  | 8.18% [at 42.5 µM]
CC(C)c1cccc(O)c1 |  | 10.5%
CCC(=O)c1cccc(Cl)c1 |  | 1.86%
Cc1nccn1CC1CCc2c(c3ccccc3n2C)C1=O (stereo not given) |  | 10.1% [at 42.5 µM]
NC(=O)c1ncn([C@@H]2O[C@H](CO)[C@@H](O)[C@H]2O)c1N |  | 5.83% [at 42.5 µM]
FC(F)(F)C(F)(F)C(F)(F)C(F)(F)C(F)(F)C(F)(F)C(F)(F)C(F)(F)C(F)(F)C(F)(F)F |  | 1.13% [at 8.39 µM]
CC(C)(O)c1ccccc1 |  | -0.996%

Compound | Potency | activity change, negative = cytotoxicity
C=CCn1c(=O)n([C@@H]2O[C@H](CO)[C@@H](O)[C@H]2O)c2nc(N)[nH]c(=O)c21 |  | 13.1% [at 42.5 µM]
O=C(O)CCNC(=O)c1ccc(N=Nc2ccc(O)c(C(=O)O)c2)cc1 |  | -21.3% [at 42.5 µM]
CO |  | 0.877%
NS(=O)(=O)c1cc2c(cc1Cl)NC(CSCc1ccccc1)=NS2(=O)=O |  | 0.249% [at 42.5 µM]
OCC(O)[C@@H](O)[C@H](O)[C@H](O)CO[C@H]1O[C@H](CO)[C@@H](O)[C@H](O)[C@H]1O (stereo not given in full) |  | 5.32%
CC(C)(C)CC(C)(C)N |  | 0.0011%
CCCCCCCCCCCCI |  | 2.21%
CCCC(C)CO (stereo not given) |  | -2.55%
O=C1OC(=O)c2cc([N+](=O)[O-])ccc21 |  | 17.1%
CCCCCCCCCCCCCCCCCCOCC(O)CO (stereo not given) |  | 17.2% [at 42.5 µM]
CCn1c(=O)c2c(nc(/C=C/c3ccc(OC)c(OC)c3)n2C)n(CC)c1=O |  | -20.7% [at 42.5 µM]
CCN1CCN(c2cc3c(cc2F)c(=O)c(C(=O)O)cn3C2CC2)CC1 |  | -19.8% [at 42.5 µM]
O=S(=O)(O)c1ccccc1O |  | 1.07%
O=C(O)c1ccccc1-c1ccc(C(F)(F)F)cc1 |  | 8.73% [at 42.5 µM]
CC(=O)NC(Cc1ccccc1)C(=O)O (stereo not given) |  | 5.97% [at 42.5 µM]
NC(CS)C(=O)O (stereo not given) |  | 21.5% [at 42.5 µM]
CC(=O)c1ccc(C)cc1 |  | 2.3%
NC(N)=NS(=O)(=O)c1ccc(N)cc1 |  | 5.33% [at 42.5 µM]
COc1ccc(NC(C)=O)cc1 |  | 1.18%
CNc1ncnc2nc[nH]c12 |  | -1.28%
